The record followed here is ChEMBL document CHEMBL1961873, “Compounds: GSK PKIS; Assays: Nanosyn kinase panel” (2012).

Assay [1] deals with RAC-alpha serine/threonine-protein kinase (Homo sapiens) (UniProt P31749). The settings on record: at 0.1 µM.
The target is the same in assay [2]. The settings on record: at 1 µM.
The target in assay [3] is RAC-beta serine/threonine-protein kinase (Homo sapiens) (UniProt P31751). The settings on record: at 0.1 µM.
For assay [4] the target is unchanged. The note with it: at 1 µM.
Assay [5] concerns the target RAC-gamma serine/threonine-protein kinase (Homo sapiens) (UniProt Q9Y243). The note with it: at 0.1 µM.
Assay [6] has the same target. The note with it: at 1 µM.
For assay [7], the target named is G protein-coupled receptor kinase 6 (Homo sapiens) (UniProt P43250). The note with it: at 0.1 µM.
For assay [8] the target is unchanged. The settings on record: at 1 µM.
Assay [9] deals with T1, Rhodopsin kinase GRK7 (Homo sapiens) (UniProt Q8WTQ7).
T1 sequence (whole entry): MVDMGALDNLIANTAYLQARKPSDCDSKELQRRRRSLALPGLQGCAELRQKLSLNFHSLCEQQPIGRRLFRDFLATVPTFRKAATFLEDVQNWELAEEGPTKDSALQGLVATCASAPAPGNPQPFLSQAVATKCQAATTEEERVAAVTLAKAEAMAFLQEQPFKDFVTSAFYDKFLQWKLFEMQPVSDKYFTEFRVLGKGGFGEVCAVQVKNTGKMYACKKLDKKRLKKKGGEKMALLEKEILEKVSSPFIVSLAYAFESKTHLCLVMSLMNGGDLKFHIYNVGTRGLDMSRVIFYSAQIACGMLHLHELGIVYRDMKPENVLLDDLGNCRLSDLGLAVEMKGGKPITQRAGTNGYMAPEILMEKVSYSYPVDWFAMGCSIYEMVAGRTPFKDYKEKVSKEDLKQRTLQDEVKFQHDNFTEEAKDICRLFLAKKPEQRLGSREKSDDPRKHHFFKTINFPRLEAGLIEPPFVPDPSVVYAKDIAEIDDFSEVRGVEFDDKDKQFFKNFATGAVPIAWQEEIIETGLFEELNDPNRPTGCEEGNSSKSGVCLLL
The note with it: at 0.1 µM.

The target in assay [10] is T1, Rhodopsin kinase GRK7 (Homo sapiens). The settings on record: at 1 µM.
The target of assay [11] is Serine/threonine-protein kinase MRCK alpha (Homo sapiens) (UniProt Q5VT25). The settings on record: at 0.1 µM.
Assay [12] has the same target. The note with it: at 1 µM.
Assay [13] addresses Serine/threonine-protein kinase MRCK beta (Homo sapiens) (UniProt Q9Y5S2). The note with it: at 0.1 µM.
Assay [14] shares this target. The settings on record: at 1 µM.
Assay [15] addresses Ribosomal protein S6 kinase alpha-5 (Homo sapiens) (UniProt O75582). The settings on record: at 0.1 µM.
For assay [16] the target is unchanged. The note with it: at 1 µM.
Assay [17] has as its target Ribosomal protein S6 kinase alpha-4 (Homo sapiens) (UniProt O75676). The note with it: at 0.1 µM.
Assay [18] shares this target. The settings on record: at 1 µM.
Assay [19] deals with Ribosomal protein S6 kinase beta-1 (Homo sapiens) (UniProt P23443). The note with it: at 0.1 µM.
The target is the same in assay [20]. The settings on record: at 1 µM.

Chain of Ribosomal protein S6 kinase alpha-5 (Homo sapiens) (O75582 whole entry, looked up): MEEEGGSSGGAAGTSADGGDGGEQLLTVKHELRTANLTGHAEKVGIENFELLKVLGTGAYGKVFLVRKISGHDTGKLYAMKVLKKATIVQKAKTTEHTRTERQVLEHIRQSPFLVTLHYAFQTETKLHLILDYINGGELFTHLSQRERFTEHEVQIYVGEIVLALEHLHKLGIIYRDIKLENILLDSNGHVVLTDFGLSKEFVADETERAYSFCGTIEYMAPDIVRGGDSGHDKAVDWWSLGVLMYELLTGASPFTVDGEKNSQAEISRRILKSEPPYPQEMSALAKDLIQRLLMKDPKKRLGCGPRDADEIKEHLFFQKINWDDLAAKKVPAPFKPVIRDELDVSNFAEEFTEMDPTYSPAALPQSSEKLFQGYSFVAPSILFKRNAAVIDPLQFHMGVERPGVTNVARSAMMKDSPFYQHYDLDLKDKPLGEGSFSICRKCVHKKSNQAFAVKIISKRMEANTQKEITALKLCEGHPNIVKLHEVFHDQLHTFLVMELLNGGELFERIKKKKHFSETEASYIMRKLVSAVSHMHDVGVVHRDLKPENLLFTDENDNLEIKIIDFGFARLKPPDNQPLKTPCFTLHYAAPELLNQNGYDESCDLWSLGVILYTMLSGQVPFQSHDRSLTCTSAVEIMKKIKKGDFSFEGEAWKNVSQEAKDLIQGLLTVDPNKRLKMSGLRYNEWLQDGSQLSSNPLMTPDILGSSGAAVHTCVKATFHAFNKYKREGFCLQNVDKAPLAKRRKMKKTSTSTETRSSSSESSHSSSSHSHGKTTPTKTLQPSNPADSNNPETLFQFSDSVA
Chain of RAC-gamma serine/threonine-protein kinase (Homo sapiens) (Q9Y243 whole entry): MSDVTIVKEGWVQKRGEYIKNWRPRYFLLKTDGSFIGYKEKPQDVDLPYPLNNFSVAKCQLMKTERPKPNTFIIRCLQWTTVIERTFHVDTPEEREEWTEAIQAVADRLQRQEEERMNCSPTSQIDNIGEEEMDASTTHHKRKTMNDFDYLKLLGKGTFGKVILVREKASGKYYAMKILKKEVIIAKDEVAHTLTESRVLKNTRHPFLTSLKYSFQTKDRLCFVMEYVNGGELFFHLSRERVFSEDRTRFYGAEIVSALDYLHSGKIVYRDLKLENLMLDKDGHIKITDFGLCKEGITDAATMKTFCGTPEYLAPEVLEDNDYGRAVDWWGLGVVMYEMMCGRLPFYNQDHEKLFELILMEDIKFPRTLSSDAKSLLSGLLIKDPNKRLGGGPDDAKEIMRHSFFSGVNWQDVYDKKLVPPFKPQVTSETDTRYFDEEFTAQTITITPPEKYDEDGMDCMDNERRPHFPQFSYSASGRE
Chain of RAC-alpha serine/threonine-protein kinase (Homo sapiens) (P31749 whole entry): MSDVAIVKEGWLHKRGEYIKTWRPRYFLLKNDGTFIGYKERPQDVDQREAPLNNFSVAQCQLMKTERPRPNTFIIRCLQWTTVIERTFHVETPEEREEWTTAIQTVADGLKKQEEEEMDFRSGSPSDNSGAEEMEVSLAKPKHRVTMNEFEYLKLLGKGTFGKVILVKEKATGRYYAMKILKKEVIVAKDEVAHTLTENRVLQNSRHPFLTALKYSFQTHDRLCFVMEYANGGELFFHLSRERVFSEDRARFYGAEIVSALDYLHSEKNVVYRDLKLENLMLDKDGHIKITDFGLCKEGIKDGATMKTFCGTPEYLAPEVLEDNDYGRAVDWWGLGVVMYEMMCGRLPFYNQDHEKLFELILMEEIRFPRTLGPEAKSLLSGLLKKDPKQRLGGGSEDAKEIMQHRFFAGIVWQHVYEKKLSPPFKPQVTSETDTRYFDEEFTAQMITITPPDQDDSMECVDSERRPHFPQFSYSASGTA
Chain of RAC-beta serine/threonine-protein kinase (Homo sapiens) (P31751 whole entry): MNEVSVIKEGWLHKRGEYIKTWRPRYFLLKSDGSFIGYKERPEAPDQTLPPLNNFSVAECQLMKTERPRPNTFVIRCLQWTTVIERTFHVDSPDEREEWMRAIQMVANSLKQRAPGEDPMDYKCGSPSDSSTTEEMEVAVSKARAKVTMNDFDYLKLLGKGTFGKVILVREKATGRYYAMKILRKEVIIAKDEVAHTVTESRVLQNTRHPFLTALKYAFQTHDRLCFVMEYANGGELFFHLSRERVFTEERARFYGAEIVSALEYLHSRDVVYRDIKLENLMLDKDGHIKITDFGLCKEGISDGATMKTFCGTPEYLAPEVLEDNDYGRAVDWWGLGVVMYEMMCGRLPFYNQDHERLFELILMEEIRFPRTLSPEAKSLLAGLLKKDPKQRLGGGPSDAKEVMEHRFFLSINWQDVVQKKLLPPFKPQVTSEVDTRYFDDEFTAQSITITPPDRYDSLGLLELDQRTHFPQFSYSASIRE
Chain of Serine/threonine-protein kinase MRCK alpha (Homo sapiens) (Q5VT25 whole entry): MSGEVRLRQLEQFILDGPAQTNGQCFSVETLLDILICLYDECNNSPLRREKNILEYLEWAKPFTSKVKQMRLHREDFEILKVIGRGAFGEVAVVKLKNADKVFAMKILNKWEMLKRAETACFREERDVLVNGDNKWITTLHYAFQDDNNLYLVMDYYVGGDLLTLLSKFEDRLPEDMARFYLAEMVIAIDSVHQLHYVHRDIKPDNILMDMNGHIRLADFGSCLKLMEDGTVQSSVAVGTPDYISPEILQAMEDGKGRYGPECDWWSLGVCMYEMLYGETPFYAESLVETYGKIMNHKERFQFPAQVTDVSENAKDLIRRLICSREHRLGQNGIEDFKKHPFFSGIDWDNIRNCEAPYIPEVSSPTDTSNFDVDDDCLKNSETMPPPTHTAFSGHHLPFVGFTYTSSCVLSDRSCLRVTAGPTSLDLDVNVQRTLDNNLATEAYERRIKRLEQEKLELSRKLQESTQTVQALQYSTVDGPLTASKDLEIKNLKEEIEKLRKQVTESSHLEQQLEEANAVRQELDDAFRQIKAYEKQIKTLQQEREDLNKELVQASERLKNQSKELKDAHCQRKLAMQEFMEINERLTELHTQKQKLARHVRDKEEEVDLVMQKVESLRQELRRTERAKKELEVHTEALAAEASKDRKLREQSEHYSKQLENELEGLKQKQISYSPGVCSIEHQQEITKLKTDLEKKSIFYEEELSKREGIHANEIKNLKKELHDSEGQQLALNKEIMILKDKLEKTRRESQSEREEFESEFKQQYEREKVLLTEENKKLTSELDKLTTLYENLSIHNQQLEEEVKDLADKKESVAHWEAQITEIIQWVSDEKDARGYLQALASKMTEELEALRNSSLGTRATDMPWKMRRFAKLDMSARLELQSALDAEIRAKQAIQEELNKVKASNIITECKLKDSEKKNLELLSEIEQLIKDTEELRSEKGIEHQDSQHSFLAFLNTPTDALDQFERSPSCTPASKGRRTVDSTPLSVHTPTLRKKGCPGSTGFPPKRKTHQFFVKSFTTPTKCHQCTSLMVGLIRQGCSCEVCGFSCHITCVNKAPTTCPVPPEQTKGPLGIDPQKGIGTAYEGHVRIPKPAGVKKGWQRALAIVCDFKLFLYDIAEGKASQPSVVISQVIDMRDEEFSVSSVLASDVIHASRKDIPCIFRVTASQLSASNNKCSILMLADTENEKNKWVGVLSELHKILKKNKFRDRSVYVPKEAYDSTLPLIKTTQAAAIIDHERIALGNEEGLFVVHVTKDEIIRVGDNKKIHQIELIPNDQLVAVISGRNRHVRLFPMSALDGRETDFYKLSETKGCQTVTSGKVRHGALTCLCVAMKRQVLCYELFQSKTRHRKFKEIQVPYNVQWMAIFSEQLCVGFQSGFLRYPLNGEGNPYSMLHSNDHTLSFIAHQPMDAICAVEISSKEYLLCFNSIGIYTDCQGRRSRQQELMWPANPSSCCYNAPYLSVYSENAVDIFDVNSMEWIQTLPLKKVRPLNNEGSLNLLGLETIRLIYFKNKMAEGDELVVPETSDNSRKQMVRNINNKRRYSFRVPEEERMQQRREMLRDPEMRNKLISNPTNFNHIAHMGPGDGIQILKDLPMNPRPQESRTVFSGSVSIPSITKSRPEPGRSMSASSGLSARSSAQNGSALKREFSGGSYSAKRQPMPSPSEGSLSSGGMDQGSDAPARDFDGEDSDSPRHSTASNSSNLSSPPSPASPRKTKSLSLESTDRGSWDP
Chain of G protein-coupled receptor kinase 6 (Homo sapiens) (P43250 whole entry, looked up): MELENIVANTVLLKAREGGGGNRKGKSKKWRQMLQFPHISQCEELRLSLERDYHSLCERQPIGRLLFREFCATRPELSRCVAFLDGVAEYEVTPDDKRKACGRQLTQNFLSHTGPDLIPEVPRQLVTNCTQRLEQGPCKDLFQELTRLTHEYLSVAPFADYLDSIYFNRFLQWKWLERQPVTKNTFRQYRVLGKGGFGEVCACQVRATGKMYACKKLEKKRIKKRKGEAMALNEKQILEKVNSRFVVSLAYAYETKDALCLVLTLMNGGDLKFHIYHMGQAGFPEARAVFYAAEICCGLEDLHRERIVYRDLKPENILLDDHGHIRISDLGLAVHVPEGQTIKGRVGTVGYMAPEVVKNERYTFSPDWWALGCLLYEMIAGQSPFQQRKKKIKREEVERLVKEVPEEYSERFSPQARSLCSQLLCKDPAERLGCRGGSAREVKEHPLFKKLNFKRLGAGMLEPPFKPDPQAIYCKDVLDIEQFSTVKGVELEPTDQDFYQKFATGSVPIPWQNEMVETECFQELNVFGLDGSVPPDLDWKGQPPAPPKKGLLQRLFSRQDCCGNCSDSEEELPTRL
Chain of Ribosomal protein S6 kinase beta-1 (Homo sapiens) (P23443 whole entry, looked up): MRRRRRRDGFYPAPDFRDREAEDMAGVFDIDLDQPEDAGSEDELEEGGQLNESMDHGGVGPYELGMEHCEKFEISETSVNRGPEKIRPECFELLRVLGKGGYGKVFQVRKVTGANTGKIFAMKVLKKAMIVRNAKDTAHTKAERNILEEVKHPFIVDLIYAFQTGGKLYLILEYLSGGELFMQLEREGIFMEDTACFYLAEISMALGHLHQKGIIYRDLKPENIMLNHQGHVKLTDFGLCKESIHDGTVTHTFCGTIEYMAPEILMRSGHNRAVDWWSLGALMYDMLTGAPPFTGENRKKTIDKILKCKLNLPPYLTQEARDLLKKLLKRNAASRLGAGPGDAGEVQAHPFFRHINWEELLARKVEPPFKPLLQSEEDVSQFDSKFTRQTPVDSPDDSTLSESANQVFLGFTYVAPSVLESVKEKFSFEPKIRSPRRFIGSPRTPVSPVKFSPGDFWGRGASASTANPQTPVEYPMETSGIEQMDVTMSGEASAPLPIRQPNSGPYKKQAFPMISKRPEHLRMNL

Take `NS(=O)(=O)c1ccc(NC=C2C(=O)Nc3ccc4ncsc4c32)cc1`: the inhibition in assay [1] is 1.23%; in assay [2], -0.15%; in assay [3] it was 2.3%; in assay [4], 2.59%; in assay [5], 0.79%; in [6], 2.77%. Further, the inhibition in assay [7] turned out to be 6.28%; in [8], 35.5%; in assay [9], 6.78%; in assay [10], 22.4%; in assay [11], 3.96%; in [12], 20.5%. The inhibition in assay [13] was found to be 5.03%; in assay [14], 15.4%; in [15] it was 11%; in assay [16], 23.1%; in [17], 28.8%; in [18] it was 63.9%. Also, the inhibition was found to be 5.33% in assay [19] and 25.6% in assay [20].
Regarding `Cc1ccc(C(=O)NC2CC2)cc1-c1ccc2[nH]ncc2c1`, the inhibition was -2.21% in assay [1]; -1.97% in [2]; -3.64% in assay [3]; -3.23% in assay [4]; -4.12% in assay [5]; 0.95% in assay [6]. The inhibition was 1.1% in assay [7]; -1.57% in [8]; -1.33% in assay [9]; -8.83% in [10]; 1.33% in assay [11]; 0.57% in [12]. The inhibition in assay [13] was 0.35%; in assay [14], 5.75%; in assay [15], -4.06%; in assay [16], -3.97%; in assay [17], -1.94%; in assay [18] it was -1.58%. In addition, the inhibition in [19] is -1.62%; in [20] it was -3.02%.
On to `COc1cc(/C=N/Nc2ncnc3c2cnn3C(C)C)ccc1O`, for which the inhibition is -0.05% in [1]; -2.56% in assay [2]; 0.47% in assay [3]; -1.58% in assay [4]; 0.98% in assay [5]; -1.46% in assay [6]. In addition, the inhibition in [7] worked out at 4.24%; in assay [8], 77.6%; in assay [9], 1.66%; in [10], 7.37%; in assay [11], 0%; in assay [12] it was 0.03%. In addition, the inhibition in assay [13] amounted to 0.84%; in assay [14], 0.35%; in assay [15], 2.8%; in assay [16], 3.54%; in [17], 2.2%; in [18], 1.83%. The inhibition in assay [19] is 1.17%; in assay [20], 2.21%.
As to `CN1CCN(C(=O)c2ccc(NC(=O)Nc3ccc(N(C)c4ccnc(Nc5ccc(CS(C)(=O)=O)cc5)n4)cc3)cc2)CC1`, the inhibition in assay [1] was 0.3%; in assay [2], -0.86%; in assay [3] it was -0.33%; in assay [4], 1.06%; in [5] it was 0.49%; in [6], 1.64%. Also, the inhibition in assay [7] was 2.2%; in [8] it was 1.86%; in assay [9], 4.4%; in assay [10] it was 0.44%; in [11] it was 5.17%; in assay [12] it was 7.71%. Moreover, the inhibition in assay [13] was -0.06%; in assay [14] it was 3.61%; in [15] it was 1.16%; in [16] it was 3.3%; in [17] it was 2.61%; in [18], 13.8%. Also, the inhibition stood at 1.43% in assay [19] and 5.8% in assay [20].
Regarding `CCn1c(-c2nonc2N)nc2ccc(F)cc21`, the inhibition in assay [1] was 0.42%; in [2], 0.42%; in assay [3], 1.94%; in [4], 2.93%; in [5], 1.09%; in assay [6], 2.41%. The inhibition in [7] was 9.58%; in [8], 11.3%; in assay [9], 5.6%; in [10], 11.3%; in [11], -0.42%; in assay [12] it was 3.28%. Moreover, the inhibition in assay [13] was -0.61%; in assay [14], 1.2%; in assay [15], 7.13%; in assay [16], 21.2%; in assay [17], 3.5%; in assay [18], 10.8%. Moreover, the inhibition in assay [19] is 3.92%; in assay [20], 28.4%.
With `ON=C1CCc2cc(-c3nc(C4CCNCC4)[nH]c3-c3ccncc3)ccc21`, the inhibition in assay [1] is 0.07%; in [2] it was -0.21%; in assay [3], 0.72%; in assay [4] it was -1.73%; in assay [5], -0.56%; in assay [6] it was 0.98%. For the same compound, the inhibition was 0.43% in assay [7]; -2.74% in assay [8]; -0.92% in [9]; 1.83% in [10]; 1.01% in [11]; 1.89% in assay [12]. Further, the inhibition in assay [13] was -0.75%; in [14] it was 1.17%; in assay [15], -0.09%; in assay [16], -0.44%; in assay [17], -0.82%; in assay [18], 1.3%. Besides, the inhibition in assay [19] is 0.43%; in assay [20] it was -1.14%.
